# Where “and” joins values, the source holds several entries; their conditions need not be identical. Equal entries are not always repeated. Compounds without any hit were thinned out: in the full panel of roughly 83,000, 20% have a hit.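 Plates (96-well) were seeded with cells, treated with compound at one concentration, and incubated for 48 hours before percent growth was determined.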 Calls of active or inactive are those of the source. Rule for the calls: active = growth percent below 10; inactive = the rest.
# What was measured:
# Test in all cases: NCI-60 one-dose screen, 48 h (100 = growth as untreated, 0 = no growth, -100 = all killed)
# Conditions in all cases: 10 µM unless noted
# [1] = system: NCI-H23 lung
# [2] = system: NCI-H226 lung
# [3] = system: NCI-H322M lung
# [4] = system: HOP-62 NSCLC
# [5] = system: NCI-H460 lung
# [6] = system: HOP-92 NSCLC
# [7] = system: NCI-H522 lung
# [8] = system: A549/ATCC NSCLC
# [9] = system: 786-0 renal
# [10] = system: COLO 205 colon
Structure (SMILES),growth [1],growth [2],growth [3],growth [4],growth [5],growth [6],growth [7],growth [8],growth [9],growth [10]
CN(C)c1ccc2nc3ccc(=O)cc-3sc2c1,11.1% (inactive) and 22% (inactive),71.8% (inactive),49.7% (inactive) and 70% (inactive),35.5% (inactive) and 60.7% (inactive),19% (inactive) and 34.1% (inactive),49% (inactive) and 61% (inactive),-10.8% (active) and 41.5% (inactive),1.33% (active) and 35.9% (inactive),57.1% (inactive) and 43.7% (inactive),-10.2% (active) and 5.66% (active)
COC(=O)c1nc(-c2ccccc2)oc1S(=O)(=O)N(C)CCO,90.9% (inactive),90.8% (inactive),94.6% (inactive),103% (inactive),105% (inactive),41.7% (inactive),32.7% (inactive),91.2% (inactive),57.9% (inactive),48% (inactive)
CC[C@H](C)[C@H](NC(=O)[C@H](CCCCN)NC(=O)[C@H](CCCCN)NC(=O)[C@@H](NC(=O)[C@@H](NC(=O)[C@@H](N)Cc1cnc[nH]1)[C@@H](C)CC)[C@@H](C)CC)C(=O)N[C@@H](CCCNC(=N)N)C(=O)N[C@H](C(=O)N[C@@H](Cc1c[nH]c2ccccc12)C(=O)N[C@@H](Cc1ccc(O)cc1)C(=O)N[C@@H](CCCNC(=N)N)C(=O)N[C@@H](CCCCN)C(=O)N[C@@H](C)C(=O)N[C@@H](Cc1c[nH]c2ccccc12)C(=O)N[C@@H](Cc1cnc[nH]1)C(=O)N[C@H](C(=O)N[C@@H](CC(C)C)C(=O)NCC(=O)N[C@@H](CCCCN)C(=O)N[C@H](C(N)=O)C(C)C)C(C)C)[C@@H](C)O,17.2% (inactive),29.8% (inactive),25.1% (inactive),35.9% (inactive),7.38% (active),56.7% (inactive),45.9% (inactive),39.2% (inactive),-28.3% (active),-54.8% (active)
NNCCc1ccccc1,103% (inactive) and 88.8% (inactive),93.3% (inactive) and 75.7% (inactive),95.2% (inactive),104% (inactive) and 103% (inactive),115% (inactive) and 105% (inactive),83.1% (inactive) and 102% (inactive),92.1% (inactive) and 94.1% (inactive),108% (inactive) and 90.5% (inactive),95.2% (inactive) and 106% (inactive),96.5% (inactive) and 103% (inactive)
O=C(Cn1cc(CN2CCN(c3ccnc4cc(Cl)ccc34)CC2)nn1)Nc1cccc([N+](=O)[O-])c1,99.1% (inactive),86.3% (inactive),91.9% (inactive),71.9% (inactive),98% (inactive),71.4% (inactive),71.7% (inactive),84.8% (inactive),88% (inactive),101% (inactive)
CN(C)C1CCN(C(=O)c2ccc(NC(=O)Nc3ccc(-c4nc(N5CCOCC5)c5cccn5n4)cc3)cc2)CC1,15.5% (inactive),-7.75% (active),-9.27% (active),-12.9% (active),6.48% (active),-31.2% (active),14.6% (inactive),3.9% (active),-18.6% (active),-3.31% (active)
O=C1/C(=C/c2ccccc2)CN(C(=O)C(Cl)Cl)C/C1=C\c1ccccc1,-56.5% (active),95.6% (inactive),37.4% (inactive),75.2% (inactive),-29.7% (active),41.8% (inactive),-0.507% (active),20.8% (inactive),-15.8% (active),-1.12% (active)
CCCCCCNC(=O)Oc1ccc(/C(=C(/CC)Cc2ccccc2)c2ccc(OCCCN(C)C)cc2)cc1,79% (inactive),95.5% (inactive),89.3% (inactive),83.2% (inactive),40.2% (inactive),54.3% (inactive),89% (inactive),71.6% (inactive),68.8% (inactive),65.6% (inactive)
CC(=O)c1c(C)nc2ccccc2c1/C=C/c1cccc(C)c1,61.6% (inactive),75.2% (inactive),96.9% (inactive),60.9% (inactive),33.8% (inactive),60.2% (inactive),41.5% (inactive),43.6% (inactive),79.7% (inactive),58.5% (inactive)

# Reference: PubChem BioAssay (NCI)
